Measurements as given in PubChem BioAssay (NCATS).
Results filed as inconclusive are left out. Calls of active or inactive are those of the source. The call rests on the fitted dose curve; in most records, active means well fitted cell-killing curve with a large enough effect; inconclusive means small, poorly fitted or top-dose-only effect, or effect the other way; inactive means flat fitted curve, though single readings scatter.

Key:
Experiment in all cases: Primary qHTS to identify gynecologic anti-cancer compounds using libraries of approved drugs and bioactive compounds (AID 1345084); further: nearly all actives have a fitted effect of over 55% in size
C33A = conditions: Gynecologic cancer cell panel viability, ATPlite luminescence, 48 h; series mostly up to 57.5 µM
Procedure, shortened: (§1)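 Cells, 1,000 per well, plated 16 h, then exposed 48 h at 37 C to compounds. Viability by ATPlite luminescence after 15 min at room temperature.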

CAOV3 = conditions: Gynecologic cancer cell panel viability, ATPlite luminescence, 48 h; series mostly up to 57.5 µM
Procedure, shortened: as §1

CASKI = conditions: Gynecologic cancer cell panel viability, ATPlite luminescence, 48 h; series mostly up to 57.5 µM
Procedure, shortened: as §1

Es-2 = conditions: Gynecologic cancer cell panel viability, ATPlite luminescence, 48 h; series mostly up to 57.5 µM
Procedure, shortened: as §1

HeLa = conditions: Gynecologic cancer cell panel viability, ATPlite luminescence, 48 h; series mostly up to 57.5 µM
Procedure, shortened: as §1

Hek293T = conditions: Gynecologic cancer cell panel viability, ATPlite luminescence, 48 h, control line for the selectivity index; series mostly up to 57.5 µM
Procedure, shortened: as §1

JEG-3 = conditions: Gynecologic cancer cell panel viability, ATPlite luminescence, 48 h; series mostly up to 57.5 µM
Procedure, shortened: as §1

OV90 = conditions: Gynecologic cancer cell panel viability, ATPlite luminescence, 48 h; series mostly up to 57.5 µM
Procedure, shortened: as §1

PA-1 = conditions: Gynecologic cancer cell panel viability, ATPlite luminescence, 48 h; series mostly up to 57.5 µM
Procedure, shortened: as §1

SKOV3 = conditions: Gynecologic cancer cell panel viability, ATPlite luminescence, 48 h; series mostly up to 57.5 µM
Procedure, shortened: as §1

Tov-21-G = conditions: Gynecologic cancer cell panel viability, ATPlite luminescence, 48 h; series mostly up to 57.5 µM
Procedure, shortened: as §1

Tov112D = conditions: Gynecologic cancer cell panel viability, ATPlite luminescence, 48 h; series mostly up to 57.5 µM
Procedure, shortened: as §1
On the % scale 0 is the no-effect control and ±100 the full control effect.

CC(=O)NCC1CN(c2ccc(-c3ccc(CNCc4cn[nH]n4)cc3)c(F)c2)C(=O)O1 (centres undefined)
inactive: Potency (C33A) | Potency (CAOV3) | outcome (CASKI) | Potency (Es-2) | Potency (HeLa) | Potency (Hek293T) | Potency (JEG-3) | Potency (OV90) | Potency (PA-1) | Potency (SKOV3) | Potency (Tov-21-G) | Potency (Tov112D)

CC(=O)OC[C@]12[C@@H](OC(=O)c3ccoc3)C[C@@H]3[C@@H](OC(C)=O)[C@]1(OC3(C)C)[C@@](C)(O)C[C@H](OC(=O)c1ccoc1)[C@@H]2OC(=O)c1ccoc1
inactive: Potency (C33A) | Potency (CAOV3) | outcome (CASKI) | Potency (Es-2) | Potency (HeLa) | Potency (Hek293T) | Potency (JEG-3) | Potency (OV90) | Potency (PA-1) | Potency (SKOV3) | Potency (Tov-21-G) | Potency (Tov112D)

CC(=O)OCC(Cc1ccccc1)NC(=O)C(Cc1ccccc1)NC(=O)c1ccccc1 (centres undefined)
inactive: Potency (C33A) | Potency (CAOV3) | outcome (CASKI) | Potency (Es-2) | Potency (HeLa) | Potency (Hek293T) | Potency (JEG-3) | Potency (OV90) | Potency (PA-1) | Potency (SKOV3) | Potency (Tov-21-G) | Potency (Tov112D)

COc1cc(/C=C/C(=O)O[C@@H]2C[C@@](O)(C(=O)O)C[C@@H](O)[C@@H]2O)ccc1O
inactive: Potency (C33A) | Potency (CAOV3) | outcome (CASKI) | Potency (Es-2) | Potency (HeLa) | Potency (Hek293T) | Potency (JEG-3) | Potency (OV90) | Potency (PA-1) | Potency (SKOV3) | Potency (Tov-21-G) | Potency (Tov112D)

O=C(O)CCc1ccc(NCc2cccc3c2CCCN3CCOc2ccccc2)cc1F
inactive: Potency (C33A) | Potency (CAOV3) | outcome (CASKI) | Potency (Es-2) | Potency (HeLa) | Potency (Hek293T) | Potency (JEG-3) | Potency (OV90) | Potency (PA-1) | Potency (SKOV3) | Potency (Tov-21-G) | Potency (Tov112D)

Cc1cc(CO)c(O)c(C(=O)CC2CC(=O)NC(=O)C2)c1
inactive: Potency (C33A) | Potency (CAOV3) | outcome (CASKI) | Potency (Es-2) | Potency (HeLa) | Potency (Hek293T) | Potency (JEG-3) | Potency (OV90) | Potency (PA-1) | Potency (SKOV3) | Potency (Tov-21-G) | Potency (Tov112D)

COC(=O)[C@@H](NC(=O)[C@H](CC(C)C)NC(=O)N(Cc1ccccc1)C[C@@H](O)[C@H](Cc1ccccc1)NC(=O)OC(C)(C)C)C(C)C
inactive: activity change, negative = cytotoxicity (C33A) 9.01% [at 11.6 µM] | activity change, negative = cytotoxicity (CAOV3) -0.568% [at 11.6 µM] | activity change, negative = cytotoxicity (CASKI) 1.08% [at 11.6 µM] | activity change, negative = cytotoxicity (Es-2) 0.55% [at 11.6 µM] | activity change, negative = cytotoxicity (HeLa) 4.24% [at 11.6 µM] | activity change, negative = cytotoxicity (Hek293T) -2.96% [at 11.6 µM] | activity change, negative = cytotoxicity (JEG-3) -2.99% [at 11.6 µM] | activity change, negative = cytotoxicity (OV90) -5.58% [at 11.6 µM] | activity change, negative = cytotoxicity (PA-1) 4.66% [at 11.6 µM] | activity change, negative = cytotoxicity (SKOV3) 21.9% [at 11.6 µM] | activity change, negative = cytotoxicity (Tov-21-G) -1.16% [at 11.6 µM] | activity change, negative = cytotoxicity (Tov112D) 11% [at 11.6 µM]

CC(O)C1CCC2C3CCC4CC(OC5OC(C(=O)O)C(O)C(O)C5O)CCC4(C)C3CCC12C (centres undefined)
inactive: Potency (C33A) | Potency (CAOV3) | outcome (CASKI) | Potency (Es-2) | Potency (HeLa) | Potency (Hek293T) | Potency (JEG-3) | Potency (OV90) | Potency (PA-1) | Potency (SKOV3) | Potency (Tov-21-G) | Potency (Tov112D)

Cc1occc(=O)c1O[C@@H]1O[C@H](CO[C@@H]2OC[C@](O)(CO)[C@H]2O)[C@@H](O)[C@H](O)[C@H]1O
inactive: Potency (C33A) | Potency (CAOV3) | outcome (CASKI) | Potency (Es-2) | Potency (HeLa) | Potency (Hek293T) | Potency (JEG-3) | Potency (OV90) | Potency (PA-1) | Potency (SKOV3) | Potency (Tov-21-G) | Potency (Tov112D)

CC(=O)/C=C/C1C(C)CC(O[C@@H]2O[C@H](CO)[C@@H](O)[C@H](O)[C@H]2O)CC1(C)C (some centres undefined)
inactive: Potency (C33A) | Potency (CAOV3) | outcome (CASKI) | Potency (Es-2) | Potency (HeLa) | Potency (Hek293T) | Potency (JEG-3) | Potency (OV90) | Potency (PA-1) | Potency (SKOV3) | Potency (Tov-21-G) | Potency (Tov112D)

CCC(C)/C=C(C)/C=C/C1=CC2=C(Cl)C(=O)C(C)(OC(C)=O)C(=O)C2=CN1CCCCC(N)C(=O)O (centres undefined)
inactive: Potency (C33A) | Potency (CAOV3) | outcome (CASKI) | Potency (Es-2) | Potency (HeLa) | Potency (Hek293T) | Potency (JEG-3) | Potency (OV90) | Potency (PA-1) | Potency (SKOV3) | Potency (Tov-21-G) | Potency (Tov112D)

COc1cc(C(=O)OCC2=CCC3C(C(=O)O)=COC(O[C@@H]4O[C@H](CO)[C@@H](O)[C@H](O)[C@H]4O)C23)ccc1O (some centres undefined)
inactive: Potency (C33A) | Potency (CAOV3) | outcome (CASKI) | Potency (Es-2) | Potency (HeLa) | Potency (Hek293T) | Potency (JEG-3) | Potency (OV90) | Potency (PA-1) | Potency (SKOV3) | Potency (Tov-21-G) | Potency (Tov112D)
